Source: PubChem BioAssay AID743279 (National Center for Advancing Translational Sciences (NCATS), 2014)
Among all 360,000 compounds or so, about 17,000 (4.7%) were called active. Inconclusive results (about 5%) are left out. Many of the other results were omitted from the sample, so actives are more common in it than they were. Values without a mark were called inactive. Rule as the data show it: active = activity change below about -50%; inconclusive = mostly about -30% to -49%; inactive = weaker than that.
% is scaled to controls: 0 for no effect and ±100 for the full control effect.

Assay: qHTS for Inhibitors of Inflammasome Signaling: IL-1-beta AlphaLISA Primary Screen
Conditions: THP-1 LPS/ATP IL-1B secretion, 16 h; at 57.5 µM, hits give low values
From the text: Inflammasomes are a set of intracellular multi-protein complexes that enable autocatalytic activation of inflammatory caspases and drive the innate immune response to counter harmful agents. […] A qHTS assay, based on AlphaLISA technology, was developed to screen the Molecular Libraries Small Molecule Repository (MLSMR) to look for novel inflammasome inhibitors. The assay detects IL-1B using AlphaLISA anti-IL-1B acceptor and donor beads. A decreased emission signal, indicating reduced IL-1B secretion, is the desired outcome for this assay. NIH Chemical Genomics Center [NCGC] NIH Molecular Libraries Probe Centers Network [MLPCN] MLPCN Grant: MH095513 Assay Provider: Shyam Biswal Ph.D., Johns Hopkins University Immunity. 2012 Jul 27;37(1):85-95. PMID: 22819042 [2] Curr Pharm Des. 2012;18(16):2320-8. PMID: 22390695
Three microliters containing 3000 THP-1 cells were dispensed into the wells of solid, white, tissue culture treated Greiner 1,536-well plates. Library compounds and positive control, Glyburide, were pin-transferred (23 nL) by a Kalypsys pin-tool equipped with a 1,536-pin array, resulting in final compound concentration ranges of 2.5 nM to 57.5 uM. After 1 hr of cell culture incubation (37 °C, 5% CO2), 1 microL of 1 microg/mL lipopolysaccharide (250 ng/mL, final) and 5 mM ATP (1.25 mM, final) were added to stimulate the cells. After 16 hr of cell culture incubation with the compounds, 1.5 uL of anti-IL-1B acceptor beads (6 ug/mL, final) and biotinylated antibody (0.6 nM, final) were added to the plate, followed by a 1 hr incubation at ambient temperature. To detect the secreted IL-1B, 1.5 uL of AlphaLISA SA-Donor beads (24 ug/mL, final) were added, followed by 30 min of incubation in the dark at ambient temperature. The AlphaLISA signal was read by a PerkinElmer EnVision plate reader with an ultrasensitive luminescence detector and 1536 Plate HTS AlphaScreen aperture (excitation of 680nm and emission of 615nm).
For COc1cc(/C=C2\SC(=O)NC2=O)ccc1OCc1ccc(Cl)nc1, the activity change was 11.8%.
In the case of C=CC(=O)OCCOCCOCCOCCOC(=O)C=C, the activity change is reported as -108% (active).
CCc1nc2c(OCC(=O)C(C)(C)C)cccn2c1N(C)C(=O)c1ccccc1F gave an activity change of 32.1%.
Work on CCCCn1nnnc1C(c1cccc(OC)c1OC)N1CCN(C/C=C/c2ccccc2)CC1 (configuration not stated) yielded an activity change of -23.9%.
COC(=O)N(NC(=O)C(O)(C(C)C)C(C)C)c1ccccc1 showed an activity change of 12.9%.
With O=C(Nc1ccncc1)c1cc2ccccc2o1 the activity change was -4.22%.
Work on COc1ccc(Cl)cc1-n1c(=S)sc2c(=O)n(-c3ccc(F)cc3)c(SCC(=O)O)nc21 yielded an activity change of 14.4%.
Work on COc1ccc(C(=O)NCCNc2ccc([N+](=O)[O-])cn2)cc1 yielded an activity change of 40.6%.
With COc1cc([N+](=O)[O-])cc([N+](=O)[O-])c1NC(=O)N1CCOCC1 the activity change was -92.7% (active).
NC(=O)NC(CC(=O)NNC(=O)c1ccccn1)c1ccc(Cl)cc1 (configuration not stated) gave an activity change of 99.7%.
Compound CCN(CC)C(=O)N1CCN(C(=O)c2ccc(C)cn2)CC1 has an activity change of 13.6%.
CC[C@]12c3[nH]c4ccc(OC)cc4c3CCN1C(=O)C(CC(=O)NCc1ccco1)C[C@@H]2C(=O)N1CCN(C(=O)C2CC2)CC1 (some centres not stated) showed an activity change of 16.2%.
COc1ccc(-c2nn(-c3ccccc3)cc2CN2CCCO2)c(F)c1 gave an activity change of -28.9%.
With O=C(CSc1c2c(nc3ccc(Cl)cc13)CCCC2)NCc1ccco1 the activity change was -92.7% (active).
For Cc1sc2ncnc(N3CCC(C(=O)NNC(=O)c4ccc(F)cc4)CC3)c2c1C, the activity change was -23.3%.
COc1ccc(C(C)=O)cc1CN1C(=O)NC2(CCCCC2C)C1=O (configuration not stated) gave an activity change of -5.22%.
O=C(NCCc1ccccn1)c1cc(C(=O)C2CCCCC2)c[nH]1 gave an activity change of 3.93%.
Work on Cc1nc2c(OCC(=O)C(C)(C)C)cccn2c1N(C)Cc1cccs1 yielded an activity change of -25.2%.
For CC(=O)c1c(N2CCN(c3ccc(F)cc3)CC2)nc(=S)n(-c2ccccc2)c1C, the activity change was -79.7% (active).
CC1CN(C(=O)c2ccc3c(c2)OCO3)OC(c2ccccc2)O1 (configuration not stated) showed an activity change of -0.281%.
O=C(c1cc(COc2ccc(F)cc2F)on1)N1CCOCC1 gave an activity change of 4.05%.
Compound O=C(NC1CCCC1)C1c2ccccc2OCC(=O)N1CC(F)(F)F (configuration not stated) has an activity change of 35.1%.
Work on CC(=O)N(Cc1cc(=O)[nH]c2ccccc12)c1ccc(C)cc1C yielded an activity change of 1.3%.
With C[C@H](O)[C@@H]1C(=O)N2CCc3ccc(N4CCOCC4)cc3[C@@H]2C[C@@H]1N(C)C(=O)C(C)(C)C the activity change was 0%.
Compound CN(C)CCOC(=O)C(c1ccccc1)C1(O)CCCC1 (configuration not stated) has an activity change of -8.97%.
CCCCCOc1ccc(/C=C/C(=O)NCCc2nc3ccccc3[nH]2)cc1OC showed an activity change of -2.9%.
For CC(=O)NC(c1cccc(F)c1)c1nc(-c2cccc(F)c2)cs1 (configuration not stated), the activity change was -16.3%.
Compound CCOC(=O)C1=C(CSc2nccn2C)NC(=O)NC1c1ccc(OC)cc1 (configuration not stated) has an activity change of -4.23%.
With C/C(=N\Nc1ncc(Cl)cc1Cl)c1ccc(S(=O)(=O)NCc2ccco2)cc1 the activity change was -9.03%.
For CCOc1cc2[nH]c(=S)n(Cc3ccc(C(=O)N4CCN(C)CC4)cc3)c(=O)c2cc1OCC, the activity change was -53.6% (active).
COc1ccc(CN2C(=O)C(CC(=O)NCc3cccc4ccccc34)CC(C(=O)N3CCOCC3)=C2C)cc1 (configuration not stated) showed an activity change of -5.05%.
In the case of CC(=O)Nc1cccc(Nc2nc(-c3cccs3)nc3ccccc23)c1, the activity change is reported as -65.6% (active).
COc1ccc(C(C)(C)C)cc1NC(=O)CN(C)C1=NS(=O)(=O)c2ccccc21 showed an activity change of 10.7%.
In the case of N#Cc1ccc(-c2ccc(Cl)cc2)nc1Oc1ccc(F)cc1, the activity change is reported as 30%.
In the case of CN1CCN(Cc2c(O)ccc3c2oc(=O)c2ccccc23)CC1, the activity change is reported as -65.7% (active).
Work on CCCc1ccc(-c2csc(NC(=O)Cc3cccs3)n2)cc1 yielded an activity change of 8.64%.
Work on Cc1ccc(-c2ccc(C3=CC(=O)CC(C)(C)C3=O)cc2)cc1 yielded an activity change of -18.9%.
With CSC1=N/C(=C\C=C\c2cccs2)C(=O)S1 the activity change was -92.1% (active).
With COCCCNC(=O)c1cccc2c(-c3ccc(O)c(OC)c3)coc12 the activity change was 2.52%.
Cc1cc(Br)cn2c(Cc3cccc(F)c3)c(-c3cccc(Br)c3)nc12 gave an activity change of 25.5%.
Cc1ccccc1NC(=O)Cc1nc(COC(=O)c2ccc(C(F)(F)F)cc2)cs1 showed an activity change of -4.36%.
Work on COc1cc(C2c3cc4c(cc3C(O)C3COC(=O)C23)OCO4)cc(OC)c1OC (configuration not stated) yielded an activity change of -3.2%.
Work on COc1cc(OC)cc(C(=O)NNC(=O)Cc2cccs2)c1 yielded an activity change of -1.89%.
With CCCNC(=O)C1(C)CCN(Cc2ccc(Cl)c(Cl)c2)C1 (configuration not stated) the activity change was 17.3%.
In the case of CC(=O)Nc1ccc(C=CC(=O)c2ccc([N+](=O)[O-])cc2)cc1, the activity change is reported as 1.95%.
For COc1ccc(S(=O)(=O)N2CCN(CC(=O)N3CCNC3=O)CC2)cc1OC, the activity change was -22%.
Compound COc1ccc2nc(SCC(=O)Nc3c(C)cc(C)cc3C)[nH]c2c1 has an activity change of 15.5%.
For CC(C)CC[n+]1ccn(C2=C([O-])c3ccccc3C(=O)/C2=N\S(=O)(=O)c2ccccc2)c1, the activity change was -50.7% (active).
Work on Nc1nc(NCC2CCCO2)nc(Nc2ccccc2F)c1[N+](=O)[O-] (configuration not stated) yielded an activity change of 0%.
O=C1OCCOC2CCCc3oc(-c4ccccc4)c1c32 (configuration not stated) gave an activity change of 10.6%.
Compound O=C(Cc1ccc(S(=O)(=O)N2CCOCC2)s1)NCCOc1ccccc1F has an activity change of 6.24%.
With COc1ccc(NC(=O)CSc2nnc(-c3ccccc3F)n2C2CC2)cc1S(N)(=O)=O the activity change was 15.5%.
CC(C)(O)C(=O)NN(C(=O)c1ccccc1)c1cccc(Br)c1 gave an activity change of -15.5%.
COc1ccc(/C=N/NC(=O)Cn2cc(C(F)(F)F)ccc2=O)cc1 gave an activity change of -1.55%.
In the case of CC1CN(C(=O)c2ccc([N+](=O)[O-])s2)CC(C)O1 (configuration not stated), the activity change is reported as 22.4%.
Compound CCOc1ccc2[nH]c(=S)sc2c1 has an activity change of 32.5%.
With Oc1ccccc1N1CCN(c2ncnc3sc(-c4ccccc4)cc23)CC1 the activity change was -28.1%.
For O=c1c2ccccc2oc2nc(C3CCCCC3)n(Cc3ccco3)c(=O)c12, the activity change was -16.6%.
With Cc1ccc(CS(=O)(=O)c2ncc(Cl)c(C(=O)Nc3nnc(C)s3)n2)cc1 the activity change was -57.1% (active).
Work on Cc1c(NC(=O)Nc2ccccc2Cl)sc(=S)n1C yielded an activity change of -4.03%.
Work on Cn1c(CCN2CCN(c3ccccn3)CC2)nc2cc(NS(=O)(=O)c3ccc(F)cc3)ccc21 yielded an activity change of -12.9%.
In the case of CCCCCCCCCCOC(=O)Cn1c(COc2cccc(OC)c2)[n+](C)c2ccccc21, the activity change is reported as -79.3% (active).
For COc1ccccc1-n1c(C)nc2cc(C(=O)NCc3ccc4c(c3)OCO4)ccc21, the activity change was -65.9% (active).
Compound CC1CCC(C(C)C)C(=O)/C1=C\c1ccc(NC(=O)CCC(=O)O)cc1 (configuration not stated) has an activity change of 0%.
Work on COc1ccc(C(C(O)C(=O)c2c[nH]c3ccccc23)N2CCN(c3ccccc3)CC2)cc1 (configuration not stated) yielded an activity change of 14.4%.
For O=C(Nc1ccccc1Cl)/C(Cl)=C(\Cl)S(=O)c1ccccc1 (configuration not stated), the activity change was -103% (active).
With CCN(C(=O)CN1CCN(Cc2ccccc2)CC1)c1c(N)n(Cc2ccccc2)c(=O)[nH]c1=O the activity change was 27.8%.
With Cc1nn(C)cc1C(=O)c1ccccc1 the activity change was 0%.
With C/C=C/c1ccc(OCC(O)CN2CCCCCCC2)c(OC)c1 (configuration not stated) the activity change was -53.6% (active).
For COc1ccc(CC(=O)Nc2ccccc2NC(=O)c2ccco2)cc1OC, the activity change was 12.9%.
In the case of Cc1cc(C)cc(Oc2nc3c(C)cccn3c(=O)c2/C=C(\C#N)C(=O)NC2CCS(=O)(=O)C2)c1 (configuration not stated), the activity change is reported as -109% (active).
In the case of COC(=O)CNS(=O)(=O)c1ccc(Cc2ccc(S(=O)(=O)NCC(=O)OC)cc2)cc1, the activity change is reported as -100% (active).
Work on O=S(=O)(c1cccc(C(F)(F)F)c1)N1c2ccccc2-n2cccc2C1c1cccnc1 (configuration not stated) yielded an activity change of 41.9%.
With CSc1nnc(NC(=O)c2nc(S(=O)(=O)Cc3ccc(C)cc3)ncc2Cl)s1 the activity change was -105% (active).
CCCCCCSc1ccc([C@@H]2[C@H]3C(=O)N(CC)C(=O)[C@H]3[C@]3(C(=O)OC)CCCCN23)cc1 gave an activity change of 144%.
With Nc1nc(NCCCN2CCOCC2)nc(Nc2ccccc2)c1[N+](=O)[O-] the activity change was -59.1% (active).
Compound COc1ccc(S(=O)(=O)N(C)CC(=O)NCCCN2CCOCC2)cc1Cl has an activity change of 25.8%.
In the case of CCO/N=C(/C)c1c(O)cc(-c2ccccc2)n(-c2ccccc2)c1=O, the activity change is reported as 17.3%.
For O=C(Nc1nonc1-c1ccc(Cl)cc1)c1ccco1, the activity change was 26.6%.
In the case of CN(C)CCNC(=O)c1cccc(-c2cnc3c(NC=O)cc(-c4cccc(C(F)(F)F)c4)cn23)c1, the activity change is reported as -107% (active).
CCOC(=O)C1(C)CCCN(C(=O)c2cccc(Cl)c2)C1 (configuration not stated) gave an activity change of 37%.
In the case of CC1(C(=O)O)CCCN(C(=O)/C=C/c2ccccc2)C1 (configuration not stated), the activity change is reported as 17.4%.
CCCNC(=O)C1(C)CCN(C(=O)c2ccccc2OC(F)(F)F)C1 (configuration not stated) showed an activity change of 15.8%.
Work on O=C(O)Cc1ccc(NC(=O)Nc2cccc3ccccc23)cc1 yielded an activity change of 11.3%.
O=C(COC(=O)c1ccccc1)c1ccc2c(c1)OCCO2 showed an activity change of -8.63%.
With CC(C)(C)C(=O)Nc1cccc(-c2ccc[nH]2)n1 the activity change was -1.09%.
Brc1ccc2nc(N3CCCC3)sc2c1 gave an activity change of 32.8%.
Compound COCCNc1nc(NCc2ccc(NC(C)=O)cc2)c2sccc2n1 has an activity change of 29.5%.
O=C1OCCN1C(=O)[C@H]1[C@H](c2ccc(F)cc2)C(c2ccccc2)=NN1c1ccc(Br)cc1 gave an activity change of -15.9%.
Work on CC(=O)Nc1cccc(-c2cc(NC(C)=O)c3ncc(-c4ccccc4)n3c2)c1 yielded an activity change of 12.6%.
With CC(C)Nc1ncnc2c1ncn2[C@H]1CN(Cc2ccncc2)C[C@@H](CO)O1 the activity change was 22.2%.
For Cc1c(Cl)cccc1NC(=S)NCC(O)c1ccccc1 (configuration not stated), the activity change was -6.92%.
